Laboratory results as given in publication PMC11006913.
Substitutions are numbered along the chain they refer to.

Columns and labels:
Assay in all cases: PBM; 200 nM protein, PBS
Settings in all cases: dsDNA, one strand shown
[1] = target: T1, SIX6 (Homo sapiens, UniProt O95475 114-200, L167I)
T1 sequence: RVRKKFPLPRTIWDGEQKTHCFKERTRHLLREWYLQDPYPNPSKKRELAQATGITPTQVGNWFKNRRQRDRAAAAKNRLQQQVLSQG

[2] = target: T2, SIX6 (Homo sapiens, UniProt O95475 114-200, T165P)
T2 sequence: T1 sequence with T52P, I54L

[3] = target: T3, SIX6 (Homo sapiens, UniProt O95475 114-200, L167M)
T3 sequence: T1 sequence with I54M

[4] = target: T4, SIX6 (Homo sapiens, UniProt O95475 114-200, T165G)
T4 sequence: T1 sequence with T52G, I54L

[5] = target: T5, SIX6 (Homo sapiens, UniProt O95475 114-200, T165A)
T5 sequence: T1 sequence with T52A, I54L

[6] = target: T6, SIX6 (Homo sapiens, UniProt O95475 114-200, H141N)
T6 sequence: T1 sequence with H28N, I54L

[7] = target: T7, SIX6 (Homo sapiens, UniProt O95475 114-200, L143M)
T7 sequence: T1 sequence with L30M, I54L

[8] = target: T8, SIX6 (Homo sapiens, UniProt O95475 114-200, L143I)
T8 sequence: T1 sequence with L30I, I54L

[9] = target: T9, SIX6 (Homo sapiens, UniProt O95475 114-200, L167V)
T9 sequence: T1 sequence with I54V

[10] = target: T10, SIX6 (Homo sapiens, UniProt O95475 114-200)
T10 sequence: T1 sequence with I54L

[11] = target: T11, SIX6 (Homo sapiens, UniProt O95475 114-200, T165I)
T11 sequence: T1 sequence with T52I, I54L

[12] = target: T12, SIX6 (Homo sapiens, UniProt O95475 114-200, T139Q)
T12 sequence: T1 sequence with T26Q, I54L

[13] = target: T13, SIX6 (Homo sapiens, UniProt O95475 114-200, L143V)
T13 sequence: T1 sequence with L30V, I54L

Sequence | binding signal [1] | binding signal [2] | binding signal [3] | binding signal [4] | binding signal [5] | binding signal [6] | binding signal [7] | binding signal [8] | binding signal [9] | binding signal [10] | binding signal [11] | binding signal [12] | binding signal [13]
GGGTGTCA | 10.4 upbm affinity estimate (log intensity, higher = more binding, comparable within an allelic series) | 9.2 upbm affinity estimate (log intensity, higher = more binding, comparable within an allelic series) | 9.79 upbm affinity estimate (log intensity, higher = more binding, comparable within an allelic series) | 11.1 upbm affinity estimate (log intensity, higher = more binding, comparable within an allelic series) | 11.1 upbm affinity estimate (log intensity, higher = more binding, comparable within an allelic series) | – | – | – | – | – | – | – | –
CGGATAAA | 10.4 upbm affinity estimate (log intensity, higher = more binding, comparable within an allelic series) | 9.86 upbm affinity estimate (log intensity, higher = more binding, comparable within an allelic series) | 10.4 upbm affinity estimate (log intensity, higher = more binding, comparable within an allelic series) | – | 10.3 upbm affinity estimate (log intensity, higher = more binding, comparable within an allelic series) | 10.3 upbm affinity estimate (log intensity, higher = more binding, comparable within an allelic series) | 10.5 upbm affinity estimate (log intensity, higher = more binding, comparable within an allelic series) | 10 upbm affinity estimate (log intensity, higher = more binding, comparable within an allelic series) | 10.2 upbm affinity estimate (log intensity, higher = more binding, comparable within an allelic series) | 10.4 upbm affinity estimate (log intensity, higher = more binding, comparable within an allelic series) | 10.3 upbm affinity estimate (log intensity, higher = more binding, comparable within an allelic series) | – | –
AGAATATC | 10.5 upbm affinity estimate (log intensity, higher = more binding, comparable within an allelic series) | 9.77 upbm affinity estimate (log intensity, higher = more binding, comparable within an allelic series) | 10.4 upbm affinity estimate (log intensity, higher = more binding, comparable within an allelic series) | 10.5 upbm affinity estimate (log intensity, higher = more binding, comparable within an allelic series) | 10.4 upbm affinity estimate (log intensity, higher = more binding, comparable within an allelic series) | 10.3 upbm affinity estimate (log intensity, higher = more binding, comparable within an allelic series) | 10.5 upbm affinity estimate (log intensity, higher = more binding, comparable within an allelic series) | 9.98 upbm affinity estimate (log intensity, higher = more binding, comparable within an allelic series) | 10.3 upbm affinity estimate (log intensity, higher = more binding, comparable within an allelic series) | 10.3 upbm affinity estimate (log intensity, higher = more binding, comparable within an allelic series) | 10.3 upbm affinity estimate (log intensity, higher = more binding, comparable within an allelic series) | 10.5 upbm affinity estimate (log intensity, higher = more binding, comparable within an allelic series) | –
TGACACCA | 10.3 upbm affinity estimate (log intensity, higher = more binding, comparable within an allelic series) | – | 9.84 upbm affinity estimate (log intensity, higher = more binding, comparable within an allelic series) | 11.2 upbm affinity estimate (log intensity, higher = more binding, comparable within an allelic series) | 11.1 upbm affinity estimate (log intensity, higher = more binding, comparable within an allelic series) | – | – | – | – | – | – | – | –
GATCAGCC | 10.2 upbm affinity estimate (log intensity, higher = more binding, comparable within an allelic series) | 9.41 upbm affinity estimate (log intensity, higher = more binding, comparable within an allelic series) | 10 upbm affinity estimate (log intensity, higher = more binding, comparable within an allelic series) | – | – | – | – | 9.82 upbm affinity estimate (log intensity, higher = more binding, comparable within an allelic series) | – | 10.3 upbm affinity estimate (log intensity, higher = more binding, comparable within an allelic series) | – | – | 9.81 upbm affinity estimate (log intensity, higher = more binding, comparable within an allelic series)
CTATACTA | 10.2 upbm affinity estimate (log intensity, higher = more binding, comparable within an allelic series) | – | 10.2 upbm affinity estimate (log intensity, higher = more binding, comparable within an allelic series) | 10.2 upbm affinity estimate (log intensity, higher = more binding, comparable within an allelic series) | – | 10.1 upbm affinity estimate (log intensity, higher = more binding, comparable within an allelic series) | – | – | 10.1 upbm affinity estimate (log intensity, higher = more binding, comparable within an allelic series) | 10.2 upbm affinity estimate (log intensity, higher = more binding, comparable within an allelic series) | 10.1 upbm affinity estimate (log intensity, higher = more binding, comparable within an allelic series) | – | –
ATACCTCC | 10.3 upbm affinity estimate (log intensity, higher = more binding, comparable within an allelic series) | 9.38 upbm affinity estimate (log intensity, higher = more binding, comparable within an allelic series) | – | 10.5 upbm affinity estimate (log intensity, higher = more binding, comparable within an allelic series) | – | 10.4 upbm affinity estimate (log intensity, higher = more binding, comparable within an allelic series) | – | – | – | 10.4 upbm affinity estimate (log intensity, higher = more binding, comparable within an allelic series) | – | 10.5 upbm affinity estimate (log intensity, higher = more binding, comparable within an allelic series) | 9.86 upbm affinity estimate (log intensity, higher = more binding, comparable within an allelic series)
ACGGATCC | 10.2 upbm affinity estimate (log intensity, higher = more binding, comparable within an allelic series) | 9.26 upbm affinity estimate (log intensity, higher = more binding, comparable within an allelic series) | – | – | – | 10.1 upbm affinity estimate (log intensity, higher = more binding, comparable within an allelic series) | – | – | 10 upbm affinity estimate (log intensity, higher = more binding, comparable within an allelic series) | 10.2 upbm affinity estimate (log intensity, higher = more binding, comparable within an allelic series) | – | 10.5 upbm affinity estimate (log intensity, higher = more binding, comparable within an allelic series) | 9.67 upbm affinity estimate (log intensity, higher = more binding, comparable within an allelic series)
CCGTATCA | 11.1 upbm affinity estimate (log intensity, higher = more binding, comparable within an allelic series) | – | – | 11.1 upbm affinity estimate (log intensity, higher = more binding, comparable within an allelic series) | 11.1 upbm affinity estimate (log intensity, higher = more binding, comparable within an allelic series) | 11.1 upbm affinity estimate (log intensity, higher = more binding, comparable within an allelic series) | – | – | – | – | 10.9 upbm affinity estimate (log intensity, higher = more binding, comparable within an allelic series) | 11.1 upbm affinity estimate (log intensity, higher = more binding, comparable within an allelic series) | –
ATACAGAT | 10.7 upbm affinity estimate (log intensity, higher = more binding, comparable within an allelic series) | 10 upbm affinity estimate (log intensity, higher = more binding, comparable within an allelic series) | 10.5 upbm affinity estimate (log intensity, higher = more binding, comparable within an allelic series) | 10.7 upbm affinity estimate (log intensity, higher = more binding, comparable within an allelic series) | 10.5 upbm affinity estimate (log intensity, higher = more binding, comparable within an allelic series) | 10.6 upbm affinity estimate (log intensity, higher = more binding, comparable within an allelic series) | 10.7 upbm affinity estimate (log intensity, higher = more binding, comparable within an allelic series) | 10.3 upbm affinity estimate (log intensity, higher = more binding, comparable within an allelic series) | 10.5 upbm affinity estimate (log intensity, higher = more binding, comparable within an allelic series) | 10.6 upbm affinity estimate (log intensity, higher = more binding, comparable within an allelic series) | 10.5 upbm affinity estimate (log intensity, higher = more binding, comparable within an allelic series) | 10.8 upbm affinity estimate (log intensity, higher = more binding, comparable within an allelic series) | –
